p53ts 32C tox – cytotoxicity in p53ts cells at permissive temperature. H1299-p53A138V at 32C, ATP luminescence viability, 24 h. Potency, µM (highest dose often 46.1 µM), actives largely listed as cytotoxic. 130,000 tested, 0.93% active; further: nearly all actives have a fitted effect of over 55% in size
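ATP-content luminescence (ATPlite) read-out after 24 h compound exposure at 32C in H1299-p53A138V cells (600/well). Tested up to 46 uM. Normalized to DMSO (0%) and 100 uM tamoxifen (100% killing); Hill-fit AC50.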
Imprint erasure – inducers of genomic imprint erasure in mouse ES cells; Potency, µM (titrated, usually from 60.7 µM), most hits filed as activators; 110,000 tested, 0.02% active; AID 1948; mouse ES Peg3-LacZ reporter, beta-gal luminescence, 40 h
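Imprint erasure is scored as LacZ activity from the silenced maternal Peg3 allele in feeder-free female ES cells cultured 40 h with LIF. Luminescence is normalized to in-plate negative controls and fitted to the Hill equation.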
p53ts 39C kill – p53ts cell cytotoxicity, nonpermissive temperature. H1299-p53A138V viability at 39C, ATP luminescence, 24 h. Potency, µM (titrated, usually from 46.1 µM), usual class: cytotoxic. 130,000 tested, 1.5% active. AID 902; further: nearly all actives have a fitted effect of over 55% in size
Each line names hits and unclear results; the compound was inactive in the other large screens. Only some compounds are listed: those with a hit (about 1.6% of all), similar ones and a draw of the others. The call rests on the fitted dose curve; in most records, active means well fitted curve in the direction sought with a large enough effect; inconclusive means small, poorly fitted or top-dose-only effect, or another doubt; inactive means no such curve, though single readings can be large; an effect the other way counts as inactive or inconclusive.

Cc1ccc(NC(=O)/C=C/c2ccc(C)o2)c(C)c1	none
CCOC(=O)c1c(C)n(-c2ccccc2)c2ccc(OC(=O)c3ccccc3)cc12	none
Cc1cc(OCC(=O)N2CCOCC2)ccc1NC(=O)C1CCCCC1	none
Cc1cccc(S(=O)Cc2ccc(C(=O)NC3CCCCCC3)o2)c1 (centres undefined)	none
COc1ccc(-c2cc(C(=O)N3CCOCC3)no2)cc1OC	none
COC(=O)c1ccc(C2C=C(c3ccc(Cl)cc3)Nc3nc4ccccc4n32)cc1 (centres undefined)	p53ts 32C tox 8.9µM, p53ts 39C kill 11µM
CCN(CC)CCNC(=O)c1ccc2nc(CCc3ccccc3)oc2c1	none
Cc1cc(C)n(-c2nc3ccccc3nc2Nc2cccc(C)c2C)n1	none
Cc1ccc(CNC(=O)Cn2ncc3c(C)n(Cc4ccc(Cl)cc4)c(C)c3c2=O)cc1	p53ts 39C kill 15.8µM
N#Cc1ccccc1NC(=O)CSc1nc(-c2ccccc2)cc(C(F)(F)F)c1C#N	p53ts 39C kill inconclusive
COc1ccccc1C(=O)Nc1ccc2c(c1)OCCO2	p53ts 32C tox 15.8µM, p53ts 39C kill 15.8µM (no result: Imprint erasure)
Cc1ccc2nc(-c3ccc(NC(=O)C(F)(F)F)cc3)sc2c1	p53ts 32C tox 3.16µM, p53ts 39C kill 1.58µM
O=C(COc1ccccc1Cl)Nc1ccc2c(c1)OCCO2	p53ts 32C tox inconclusive, p53ts 39C kill inconclusive
COc1ccc(N2CCN(C(=O)Cn3nc(Cc4cccnc4)c4ccccc4c3=O)CC2)cc1	none
COc1ccc(C2=CC(c3cc(Br)ccc3F)n3c(nc4ccccc43)N2)cc1 (centres undefined)	p53ts 32C tox 16µM, p53ts 39C kill 10µM
NS(=O)(=O)c1ccc(N=Nc2nc3[nH]cnc(=S)c3[nH]2)cc1	none
Cn1nnc(NC(=O)c2ccc3ccccc3c2)n1	p53ts 32C tox inconclusive (no result: Imprint erasure)
COc1ccccc1C(=O)Nc1ccc2c(c1)nc(CN1CCN(C(C)=O)CC1)n2C	none
CN1C(=O)C2CCCCN2c2ccc(C(=O)NCc3ccccc3Br)cc21 (centres undefined)	none
S=c1nc[nH]c2nc[nH]c12	p53ts 32C tox inconclusive, p53ts 39C kill 7.9µM
O=C(CN1CCN(CC(=O)Nc2ccccc2Cl)CC1)Nc1ccc2c(c1)OCCO2	none
CC(C)Sc1nc2sc3c(c2c(=O)n1Cc1ccccc1)CCCC3	none
Cc1cccc(OCC(=O)Nc2ccc3c(c2)OCCO3)c1	p53ts 32C tox 10µM, p53ts 39C kill inconclusive
Cc1ccc(Nc2cc(C)c(C#N)c3nc4ccccc4n23)cc1Cl	none
COc1ccc(CC2C(=O)Nc3ccc(Br)cc32)cc1OC (centres undefined)	none
Cc1ccc(C)c(N2CCN(C(c3ccc(F)cc3)c3nnc(-c4ccccc4)o3)CC2)c1 (centres undefined)	none
Cc1ccc2nc(-c3ccc(NC(=O)c4ccc(S(C)(=O)=O)cc4)cc3)sc2c1	Imprint erasure inconclusive
O=C(Nc1ccc2c(c1)OCCO2)c1cccnc1	p53ts 32C tox inconclusive
O=C(c1cc(-c2cccc(O)c2)on1)N1CCOCC1	p53ts 32C tox 10µM, p53ts 39C kill inconclusive
CCCCC(CC)CNC(=O)c1ccc2c(=O)n(Cc3ccc(OC)cc3)c(=O)[nH]c2c1 (centres undefined)	none
COc1ccccc1C(=O)Nc1ccc2c(c1)nc(CCNC(C)=O)n2C	p53ts 32C tox 12.6µM, p53ts 39C kill 12.6µM
CN1CCN(Cc2cc(COCc3ccccc3)c3cccnc3c2O)CC1	p53ts 39C kill 5.01µM
COc1ccc(Cl)cc1C(=O)Nc1ccc2c(c1)OCO2	p53ts 32C tox inconclusive, p53ts 39C kill inconclusive
COc1ccccc1NC(=O)CN1CCN(CC(=O)Nc2ccc3c(c2)OCCO3)CC1	p53ts 39C kill 25.1µM
CCOc1ccc(C(=O)Nc2nnn(CC)n2)cc1	p53ts 32C tox 10µM, p53ts 39C kill 13µM
CCCCNS(=O)(=O)c1ccc2nc(-c3cccnc3)cc(C(=O)NCCC)c2c1	none
CCCCOCc1cc(CN2CCN(c3cccc(Cl)c3)CC2)c(O)c2ncccc12	none
COC(=O)c1nnn(CC(=O)Nc2ccc(Br)c(C)c2)c1N	none
Fc1ccc(C2=CC(c3ccc(F)cc3)n3c(nc4ccccc43)N2)cc1 (centres undefined)	p53ts 32C tox 10µM, p53ts 39C kill 13µM
O=c1[nH]c(SCc2c(F)cccc2Cl)nc2c1CCC2	none
COCc1cc(C)nc2sc(C(=O)Nc3nccs3)c(N)c12	none
Cc1cccc(-n2c(-c3ccccc3)cn3c4c(=O)[nH]c(=O)n(C)c4nc23)c1	none
CCOc1ccc(-n2c(SCC(=O)N3CCc4ccccc43)nc3c([nH]c4ccccc43)c2=O)cc1	none
CCC(C)Cn1c(/C=C/c2ccccc2)nc2ccccc21 (centres undefined)	p53ts 32C tox inconclusive, p53ts 39C kill 13µM
O=C(Nc1ccc(S(=O)(=O)Nc2ccccc2)cc1)C1COc2ccccc2O1 (centres undefined)	p53ts 32C tox inconclusive, p53ts 39C kill 22.4µM (no result: Imprint erasure)
CCOC(=O)c1sc2nc(C)cc(C)c2c1N	none (no result: Imprint erasure)
O=c1cc(C(F)(F)F)oc2c1ccc1ccccc12	none (no result: Imprint erasure)
CCOc1ccc(C(c2c(O)cc(C)n(CCOC)c2=O)N2CCN(c3ccccc3F)CC2)cc1 (centres undefined)	none
Cc1cc(O)cc(=O)n1Cc1ccco1	none
COc1ccccc1C(=O)Nc1ccc2c(c1)OCO2	p53ts 32C tox inconclusive, p53ts 39C kill inconclusive
Cc1cc(C2=NNC(=NC3CC3)SC2)c(C)n1Cc1ccco1	p53ts 39C kill 13µM (no result: p53ts 32C tox, Imprint erasure)
COc1ccc(C)cc1NC(=O)Cn1c(=O)nc(-c2ccccc2F)c2cc(Cl)ccc21	none
CCCOCc1cc(CN2CCN(c3cccc(Cl)c3)CC2)c(O)c2ncccc12	p53ts 39C kill 15.8µM
O=c1cc(-c2ccccc2)oc2c1ccc1ccccc12	p53ts 39C kill 31.6µM
Cc1cccc(-c2nc(SCCCOc3ccc(Cl)c(C)c3)n3[nH]c(=O)cc3n2)c1	none
Fc1ccc(C(NCCc2ccccc2)c2nnc(-c3ccccc3Cl)o2)cc1 (centres undefined)	none
O=C(Nc1ncc2c(n1)CC(c1ccccc1)CC2=O)c1ccco1 (centres undefined)	none
CCC1=C2CC[C@H]3C(=O)N(c4ccccc4)C(=O)[C@H]3[C@H]2[C@@]2(Cc3ccccc3)C(=NCc3ccccc3)OC(=O)N2C1=O	none
COc1ccc(NC(=O)c2cc3c([nH]c2=O)CC(c2ccccc2)CC3=O)cc1 (centres undefined)	none
CC(C)CCn1c(/C=C/c2ccccc2)nc2ccccc21	p53ts 32C tox inconclusive, p53ts 39C kill inconclusive
Cc1cc(-c2nnco2)c(C)n1-c1ccccc1	p53ts 39C kill inconclusive
CCCCC(CC)CNC(=O)c1ccc(Cn2c(=O)[nH]c3cc(OC)c(OC)cc3c2=O)cc1 (centres undefined)	p53ts 32C tox inconclusive, p53ts 39C kill 4µM
Cc1cc(C)cc(-n2ccnc2SCC(=O)Nc2nnc(C)s2)c1	none
CCCCOC(=O)c1ccc(NC(=O)c2sc3nc(C)cc(C)c3c2N)cc1	p53ts 32C tox 15.8µM, p53ts 39C kill inconclusive
O=C(C1CCC(Cn2c(=O)c3sccc3n(Cc3ccccc3)c2=O)CC1)N1CCCCC1 (centres undefined)	none
Nc1nc(Cl)nc2c1ncn2[C@@H]1O[C@H](CO)[C@@H](O)[C@H]1O	p53ts 32C tox 20µM, p53ts 39C kill inconclusive
CCOc1ccc(NC(=O)Nc2cccc(C)n2)cc1	p53ts 39C kill inconclusive

From PubChem BioAssay
